# Laboratory results: PubChem BioAssay (EPA / NIEHS)
# Activity calls are given as the source filed them. The calls were made as follows: active = hit-call score of the fitted dose curve at least 0.9, where 1 is the maximum; inactive = score below 0.9.
# How the values were obtained:
# [1] = CEETOX_H295R_OHPROG: CeeTox H295R High-throughput Steroidogenesis Assay for OH-Progesterone (OHPROG) (AID 2283435); conditions: actives raise or lower the signal
# How it was run: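 H295R human adrenal cells were prestimulated 48 h with 10 uM forskolin, then exposed 48 h to test chemical (0.1% DMSO final). 17alpha-hydroxyprogesterone in medium was measured by HPLC-MS/MS after MTBE extraction; bidirectional fitting vs DMSO.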
# [2] = CEETOX_H295R_CORTIC: CeeTox H295R High-throughput Steroidogenesis Assay for Corticosterone (CORTIC) (AID 2283437); conditions: actives raise or lower the signal;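 also: corticosterone secreted into medium quantified by mass spectrometry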
# How it was run: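 H295R adrenal cells prestimulated 48 hours with 10 uM forskolin, then exposed 48 hours to chemical in 0.1% DMSO. Corticosterone in medium measured by HPLC-MS/MS after MTBE extraction; MTT viability in the same wells; bidirectional fit versus DMSO.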
# [3] = CEETOX_H295R_CORTISOL: CeeTox H295R High-throughput Steroidogenesis Assay for Cortisol (AID 2283438); conditions: actives raise or lower the signal;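 also: cortisol secreted into medium quantified by LC-MS/MS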
# How it was run: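 H295R human adrenal cells were prestimulated 48 h with 10 uM forskolin, then exposed 48 h to test chemical (0.1% DMSO final). Medium cortisol was quantified by HPLC-MS/MS after MTBE extraction; bidirectional fitting relative to DMSO baseline.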
# [4] = CEETOX_H295R_DOC: CeeTox H295R High-throughput Steroidogenesis Assay for DOC (AID 2283439); conditions: actives raise or lower the signal
# How it was run: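 H295R adrenal cells prestimulated 48 h with 10 uM forskolin, then exposed 48 h to test chemical (0.1% DMSO final). Medium 11-deoxycorticosterone extracted with MTBE, quantified by HPLC-MS/MS; bidirectional fit versus DMSO baseline; MTT viability in same wells.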
# [5] = CEETOX_H295R_PROG: CeeTox H295R High-throughput Steroidogenesis Assay for Progesterone (PROG) (AID 2283442); conditions: actives raise or lower the signal;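 as to AC50: human H295R adrenal cells primed with 10 µM forskolin before dosing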
# How it was run: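 Measured analyte is progesterone secreted by H295R cells at 48 h of chemical treatment, following 10 uM forskolin priming. Quantitation used HPLC-MS/MS against a 7-point standard curve; cytotoxicity was checked by MTT absorbance.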
# [6] = CEETOX_H295R_ANDR: CeeTox H295R High-throughput Steroidogenesis Assay for Androstenedione (ANDR) (AID 2283436); conditions: actives raise or lower the signal
# How it was run: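 H295R cells, following OECD 456 with minor changes, exposed to chemicals for 48 h. Androstenedione in the medium was quantified by HPLC-MS/MS after MTBE extraction. Fitting was bidirectional versus DMSO; chemicals were diluted until MTT viability was ≥70%.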
# [7] = read-out: Tumor necrosis factor receptor superfamily member 6 (Homo sapiens) (UniProt P25445); test: LTEA_HepaRG_FAS: Life Technologies and Expression Analysis (LTEA) Assay for Fas cell surface death receptor (FAS) using HepaRG (AID 2283447); conditions: mRNA level, 48 h; actives raise or lower the signal
# How it was run: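 Differentiated HepaRG cells in serum-free induction medium were exposed 48 h to 8 half-log concentrations up to 100 uM in 0.5% DMSO, in duplicate. FAS mRNA was measured by qRT-PCR normalised to ACTB, GAPDH and POLR2A; bidirectional fit versus DMSO.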
# [8] = read-out: Fatty acid synthase (Homo sapiens) (UniProt P49327); test: LTEA_HepaRG_FASN: Life Technologies and Expression Analysis (LTEA) Assay for Fatty Acid Synthase (FASN) using HepaRG (AID 2283448); conditions: mRNA level, 48 h; actives raise or lower the signal
# How it was run: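 Differentiated human HepaRG cells were exposed for 48 h in serum-free induction medium to eight half-log concentrations up to 100 uM in 0.5% DMSO, in duplicate. FASN mRNA was quantified by TaqMan qRT-PCR, normalized to ACTB/GAPDH/POLR2A, and fitted bidirectionally against DMSO.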
# [9] = CEETOX_H295R_ESTRADIOL: CeeTox H295R High-throughput Steroidogenesis Assay for Estradiol (AID 2283440); conditions: actives raise or lower the signal;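 also: estradiol secreted into medium quantified by LC-MS/MS after dansyl derivatisation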
# How it was run: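 Readout is estradiol in conditioned medium, quantified by reverse-phase HPLC-MS/MS against a 7-point standard curve. Cells: H295R, forskolin-stimulated, then dosed 48 h in 0.1% DMSO; activity fitted in both directions relative to DMSO.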
# [10] = CEETOX_H295R_ESTRONE: CeeTox H295R High-throughput Steroidogenesis Assay for Estrone (AID 2283441); conditions: actives raise or lower the signal;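 also: estrone secreted into medium measured by LC-MS/MS after dansyl derivatization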
# How it was run: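 H295R cells; 48 h forskolin (10 uM) prestimulation; 48 h compound exposure, 0.1% DMSO final. Medium estrone: MTBE extraction, dansyl derivatization, HPLC-MS/MS. Bidirectional fit vs DMSO.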
# Chain of Fatty acid synthase (Homo sapiens) (P49327 whole entry, looked up): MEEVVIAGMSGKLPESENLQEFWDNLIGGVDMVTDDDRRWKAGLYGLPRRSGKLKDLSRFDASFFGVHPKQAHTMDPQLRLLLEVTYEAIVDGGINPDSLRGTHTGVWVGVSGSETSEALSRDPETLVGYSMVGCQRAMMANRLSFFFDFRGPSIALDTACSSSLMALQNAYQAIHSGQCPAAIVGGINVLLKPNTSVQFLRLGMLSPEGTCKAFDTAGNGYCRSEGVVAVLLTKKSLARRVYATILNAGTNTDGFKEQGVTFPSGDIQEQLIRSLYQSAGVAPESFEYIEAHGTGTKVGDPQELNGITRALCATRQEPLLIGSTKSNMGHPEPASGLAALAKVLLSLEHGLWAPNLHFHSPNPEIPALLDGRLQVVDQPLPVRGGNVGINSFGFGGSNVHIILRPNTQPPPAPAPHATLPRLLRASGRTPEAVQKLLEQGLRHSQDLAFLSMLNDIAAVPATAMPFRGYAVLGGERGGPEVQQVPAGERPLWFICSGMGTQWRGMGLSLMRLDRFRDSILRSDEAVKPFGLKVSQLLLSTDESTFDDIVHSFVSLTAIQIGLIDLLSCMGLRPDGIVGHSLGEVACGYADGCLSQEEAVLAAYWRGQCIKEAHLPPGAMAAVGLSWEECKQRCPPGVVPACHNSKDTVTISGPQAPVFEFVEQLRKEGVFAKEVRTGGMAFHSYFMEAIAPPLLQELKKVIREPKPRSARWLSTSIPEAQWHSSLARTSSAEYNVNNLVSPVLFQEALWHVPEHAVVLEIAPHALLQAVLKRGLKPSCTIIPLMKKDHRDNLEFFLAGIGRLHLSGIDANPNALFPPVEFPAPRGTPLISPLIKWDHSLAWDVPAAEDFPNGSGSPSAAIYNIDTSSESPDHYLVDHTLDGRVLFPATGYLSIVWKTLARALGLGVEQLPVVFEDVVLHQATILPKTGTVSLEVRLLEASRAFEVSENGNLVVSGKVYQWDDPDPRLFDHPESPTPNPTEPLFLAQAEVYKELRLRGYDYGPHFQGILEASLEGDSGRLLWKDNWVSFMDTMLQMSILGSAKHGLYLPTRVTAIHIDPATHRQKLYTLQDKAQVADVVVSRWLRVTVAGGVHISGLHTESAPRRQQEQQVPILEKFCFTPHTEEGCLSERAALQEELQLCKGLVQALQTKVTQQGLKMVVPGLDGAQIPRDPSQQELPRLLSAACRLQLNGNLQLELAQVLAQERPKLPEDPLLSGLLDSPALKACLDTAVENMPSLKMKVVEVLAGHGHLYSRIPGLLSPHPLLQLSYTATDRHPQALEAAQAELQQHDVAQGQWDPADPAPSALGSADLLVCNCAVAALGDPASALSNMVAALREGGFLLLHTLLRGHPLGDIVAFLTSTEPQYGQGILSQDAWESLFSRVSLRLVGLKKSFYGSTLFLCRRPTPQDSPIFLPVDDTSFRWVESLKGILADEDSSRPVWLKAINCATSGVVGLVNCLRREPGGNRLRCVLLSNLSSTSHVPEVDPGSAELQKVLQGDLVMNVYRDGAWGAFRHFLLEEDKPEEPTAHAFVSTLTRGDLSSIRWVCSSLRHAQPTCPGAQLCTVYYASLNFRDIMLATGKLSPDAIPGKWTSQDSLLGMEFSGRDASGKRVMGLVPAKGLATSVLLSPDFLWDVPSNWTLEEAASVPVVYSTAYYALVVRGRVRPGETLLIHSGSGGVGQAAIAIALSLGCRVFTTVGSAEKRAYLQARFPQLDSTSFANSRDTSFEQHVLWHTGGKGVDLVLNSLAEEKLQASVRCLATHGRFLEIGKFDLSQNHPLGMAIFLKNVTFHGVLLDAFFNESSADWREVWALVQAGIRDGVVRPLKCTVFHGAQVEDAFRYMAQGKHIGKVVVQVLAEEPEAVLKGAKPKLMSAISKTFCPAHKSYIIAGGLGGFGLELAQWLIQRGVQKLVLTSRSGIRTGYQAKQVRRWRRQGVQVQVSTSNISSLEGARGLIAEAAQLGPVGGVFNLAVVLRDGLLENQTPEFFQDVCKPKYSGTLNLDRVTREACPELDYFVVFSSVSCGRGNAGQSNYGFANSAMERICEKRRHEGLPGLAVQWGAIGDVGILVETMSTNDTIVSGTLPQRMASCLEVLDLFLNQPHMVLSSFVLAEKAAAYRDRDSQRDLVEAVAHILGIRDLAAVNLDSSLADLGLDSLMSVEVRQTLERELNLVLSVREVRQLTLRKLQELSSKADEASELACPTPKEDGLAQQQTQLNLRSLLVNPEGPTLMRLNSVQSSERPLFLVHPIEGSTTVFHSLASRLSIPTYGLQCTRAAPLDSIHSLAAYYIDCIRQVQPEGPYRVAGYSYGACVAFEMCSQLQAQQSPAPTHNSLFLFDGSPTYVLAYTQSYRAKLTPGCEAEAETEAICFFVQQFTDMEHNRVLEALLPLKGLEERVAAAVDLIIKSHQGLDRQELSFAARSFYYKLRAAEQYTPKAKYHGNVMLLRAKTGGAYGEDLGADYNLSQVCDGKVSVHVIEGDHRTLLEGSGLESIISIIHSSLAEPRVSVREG
smiles,measurement,setting,value
CC=Cc1ccc(OCC)c(O)c1,AC50,[1],11 µM (active)
same,outcome,[2],inactive
same,outcome,[3],inactive
same,outcome,[4],inactive
same,AC50,[5],20.7 µM (active)
CC(C)Nc1nc(N)nc(Cl)n1,outcome,[1],inactive
same,outcome,[2],inactive
same,outcome,[3],inactive
same,outcome,[4],inactive
same,outcome,[5],inactive
COc1ccc(CCN2CCC(Nc3nc4ccccc4n3Cc3ccc(F)cc3)CC2)cc1,AC50,[1],1.41 µM (active)
same,AC50,[2],1.48 µM (active)
same,AC50,[3],1.56 µM (active)
same,AC50,[4],1.52 µM (active)
same,AC50,[5],0.789 µM (active)
C=C1CC[C@H](O)C/C1=C/C=C1\CCC[C@]2(C)[C@@H]([C@H](C)/C=C/[C@H](C)C(C)C)CC[C@@H]12,AC50,[1],12.3 µM (active)
same,outcome,[2],inactive
same,AC50,[3],42.5 µM (active)
same,AC50,[4],87.2 µM (active)
same,AC50,[5],84.3 µM (active)
Nc1ccc(N)c2c1C(=O)c1ccccc1C2=O,AC50,[1],1.51 µM (active)
same,outcome,[6],inactive
same,outcome,[2],inactive
same,outcome,[3],inactive
same,AC50,[4],4.43 µM (active)
same,outcome,[5],inactive
COCCc1ccc(OCC(O)CNC(C)C)cc1 (stereo unspecified),AC50,[1],50 µM (active)
same,outcome,[2],inactive
same,outcome,[3],inactive
same,outcome,[4],inactive
same,outcome,[5],inactive
CCCCCCCCN1CCCC1=O,outcome,[1],inactive
same,outcome,[2],inactive
same,outcome,[3],inactive
same,outcome,[4],inactive
same,outcome,[5],inactive
Cc1cc(=O)oc2cc(N(C)C)ccc12,AC50,[1],50 µM (active)
same,outcome,[2],inactive
same,outcome,[3],inactive
same,outcome,[4],inactive
same,outcome,[5],inactive
CCC(C)c1cc([N+](=O)[O-])cc([N+](=O)[O-])c1OC(=O)OC(C)C (stereo unspecified),outcome,[1],inactive
same,outcome,[6],inactive
same,outcome,[2],inactive
same,outcome,[3],inactive
same,outcome,[4],inactive
same,outcome,[5],inactive
CC(CN=Cc1ccccc1O)N=Cc1ccccc1O (stereo unspecified),AC50,[1],1.97 µM (active)
same,outcome,[2],inactive
same,AC50,[3],4.06 µM (active)
same,AC50,[4],1.7 µM (active)
same,outcome,[5],inactive
COc1ccc(N=Nc2cc(C)c(N=Nc3ccc(S(=O)(=O)O)cc3)cc2OC)cc1,AC50,[1],34.6 µM (active)
same,outcome,[2],inactive
same,outcome,[3],inactive
same,outcome,[4],inactive
same,AC50,[5],50 µM (active)
CCOC(=O)[C@@H](C)Oc1ccc(Oc2nc3ccc(Cl)cc3o2)cc1,AC50,[1],10.1 µM (active)
same,outcome,[6],inactive
same,outcome,[2],inactive
same,outcome,[3],inactive
same,AC50,[4],22.8 µM (active)
same,AC50,[5],25.7 µM (active)
CCc1cc(C(C)(C)C)c(O)c(C(C)(C)C)c1,outcome,[1],inactive
same,outcome,[2],inactive
same,outcome,[3],inactive
same,outcome,[4],inactive
same,outcome,[5],inactive
CS(=O)(=O)OCCCCOS(C)(=O)=O,outcome,[7],inactive
same,outcome,[8],inactive
OCc1cccc(Oc2ccccc2)c1,AC50,[1],50 µM (active)
same,AC50,[6],50 µM (active)
same,outcome,[5],inactive
BrCc1cccc(Oc2ccccc2)c1,AC50,[1],36.5 µM (active)
same,AC50,[6],38.2 µM (active)
same,AC50,[2],32.7 µM (active)
same,outcome,[3],inactive
same,outcome,[4],inactive
same,outcome,[5],inactive
CC(C)(C)CC(C)(C)c1ccc(OCCOCC[N+](C)(C)Cc2ccccc2)cc1,outcome,[1],inactive
same,outcome,[2],inactive
same,outcome,[3],inactive
same,outcome,[4],inactive
same,outcome,[9],inactive
same,outcome,[10],inactive
same,outcome,[5],inactive
CC1(C)C(=O)N(Cl)C(=O)N1Br,outcome,[1],inactive
same,outcome,[2],inactive
same,outcome,[3],inactive
same,outcome,[4],inactive
same,outcome,[5],inactive
